# Measurements from the supplement of paper PMC8728848.
# The full list was thinned out, with the strongest signals kept by preference.
# Tests used:
# Experiment in all cases: glycan array binding signal (z-score within array); higher = stronger binding
# Details in all cases: glycan notation: IUPAC condensed, linker removed
# [1] = target: Gal3S(b1-4)[Fuc(a1-3)]GlcNAc
# Summary of the method: (§1)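 Glycan array binding is given as a within-array Z-score, which can be read as non-binding when negative. The arrays, 3228 of them, came from the Consortium for Functional Glycomics database and were retained only where the protein sequence was available. Z-scores were averaged across arrays of the same protein sequence at different concentrations or buffers and across linkers.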
# [2] = target: GalNAc(a1-3)GalNAc(b1-3)Gal(a1-4)Gal(b1-4)GlcNAc
# Summary of the method: as §1
# [3] = target: Glc(a1-4)Glc
# Summary of the method: as §1
# [4] = target: GlcA3S(b1-3)Gal(b1-4)GlcNAc(b1-3)Gal(b1-4)Glc
# Summary of the method: as §1
# [5] = target: GlcNAc(a1-4)Gal(b1-3)GlcNAc
# Summary of the method: as §1
# [6] = target: GlcNAc(a1-4)Gal(b1-4)GlcNAc(b1-3)Gal(b1-4)Glc
# Summary of the method: as §1
# [7] = target: GlcNAc(b1-3)Gal(b1-4)GlcNAc(b1-2)Man(a1-3)[GlcNAc(b1-3)Gal(b1-4)GlcNAc(b1-2)Man(a1-6)]Man(b1-4)GlcNAc(b1-4)[Fuc(a1-6)]GlcNAc
# Summary of the method: as §1
# [8] = target: GlcNAc(b1-3)Gal(b1-4)GlcNAc(b1-2)[GlcNAc(b1-3)Gal(b1-4)GlcNAc(b1-6)]Man(a1-6)[GlcNAc(b1-3)Gal(b1-4)GlcNAc(b1-2)Man(a1-3)]Man(b1-4)GlcNAc(b1-4)GlcNAc
# Summary of the method: as §1
# [9] = target: GlcNAc(b1-3)Gal(b1-4)GlcNAc(b1-3)Gal(b1-4)GlcNAc(b1-2)Man(a1-3)[GlcNAc(b1-3)Gal(b1-4)GlcNAc(b1-3)Gal(b1-4)GlcNAc(b1-2)Man(a1-6)]Man(b1-4)GlcNAc(b1-4)[Fuc(a1-6)]GlcNAc
# Summary of the method: as §1
# [10] = target: GlcNAc(b1-3)[GlcNAc(b1-4)][GlcNAc(b1-6)]GlcNAc
# Summary of the method: as §1
# [11] = target: GlcNAc(b1-4)GlcNAc(b1-4)GlcNAc(b1-4)GlcNAc(b1-4)GlcNAc
# Summary of the method: as §1
# [12] = target: GlcNAc(b1-6)GalNAc
# Summary of the method: as §1
# [13] = target: GlcNAc6S(b1-3)Gal(b1-4)GlcNAc
# Summary of the method: as §1
# [14] = target: Man(a1-2)Man(a1-2)Man(a1-3)Man
# Summary of the method: as §1
# [15] = target: Man(a1-3)[Man(a1-6)]Man
# Summary of the method: as §1
# [16] = target: Man(a1-3)[Man(a1-6)]Man(a1-6)[Man(a1-2)Man(a1-3)]Man(b1-4)GlcNAc(b1-4)GlcNAc
# Summary of the method: as §1
# [17] = target: Man(a1-3)[Man(a1-6)]Man(b1-4)GlcNAc(b1-4)GlcNAc
# Summary of the method: as §1
# [18] = target: Man(a1-6)Man
# Summary of the method: as §1
# [19] = target: Neu5Ac(a2-3)Gal(b1-3)GalNAc
# Summary of the method: as §1
# [20] = target: Neu5Ac(a2-3)Gal(b1-4)GlcNAc(b1-2)Man(a1-3)[Neu5Ac(a2-3)Gal(b1-4)GlcNAc(b1-2)Man(a1-6)]Man(b1-4)GlcNAc(b1-4)[Fuc(a1-6)]GlcNAc
# Summary of the method: as §1
# [21] = target: Neu5Ac(a2-3)Gal(b1-4)GlcNAc(b1-3)Gal(b1-4)GlcNAc(b1-3)Gal(b1-4)GlcNAc(b1-2)Man(a1-3)[Neu5Ac(a2-3)Gal(b1-4)GlcNAc(b1-3)Gal(b1-4)GlcNAc(b1-3)Gal(b1-4)GlcNAc(b1-2)Man(a1-6)]GalNAc
# Summary of the method: as §1
# [22] = target: Neu5Ac(a2-3)Gal(b1-4)GlcNAc(b1-6)GalNAc
# Summary of the method: as §1
# [23] = target: Neu5Ac(a2-3)Gal(b1-4)[Fuc(a1-3)]GlcNAc(b1-3)GalNAc
# Summary of the method: as §1
# [24] = target: Neu5Ac(a2-3)[GalNAc(b1-4)]Gal(b1-4)Glc
# Summary of the method: as §1
# [25] = target: Neu5Ac(a2-6)Gal(b1-3)GlcNAc(b1-3)[Gal(b1-4)GlcNAc(b1-6)]Gal(b1-4)Glc
# Summary of the method: as §1
# [26] = target: Neu5Ac(a2-6)Gal(b1-4)GlcNAc(b1-2)Man(a1-3)[Man(a1-6)]Man(b1-4)GlcNAc(b1-4)GlcNAc
# Summary of the method: as §1
# [27] = target: Neu5Ac(a2-6)Gal(b1-4)GlcNAc(b1-2)Man(a1-3)[Neu5Ac(a2-6)Gal(b1-4)GlcNAc(b1-2)Man(a1-6)]Man(b1-4)GlcNAc(b1-4)GlcNAc
# Summary of the method: as §1
# [28] = target: Neu5Ac(a2-6)Gal(b1-4)GlcNAc(b1-2)Man(a1-3)[Neu5Ac(a2-6)Gal(b1-4)GlcNAc(b1-2)Man(a1-6)]Man(b1-4)GlcNAc(b1-4)[Fuc(a1-6)]GlcNAc
# Summary of the method: as §1
# [29] = target: Neu5Ac(a2-6)Gal(b1-4)GlcNAc(b1-2)Man(a1-6)[Gal(b1-4)GlcNAc(b1-2)Man(a1-3)]Man(b1-4)GlcNAc(b1-4)GlcNAc
# Summary of the method: as §1
# [30] = target: Neu5Ac(a2-6)Gal(b1-4)GlcNAc(b1-2)Man(a1-6)[Man(a1-3)]Man(b1-4)GlcNAc(b1-4)GlcNAc
# Summary of the method: as §1
# [31] = target: Neu5Ac(a2-6)GalNAc
# Summary of the method: as §1
# [32] = target: Neu5Gc(a2-3)Gal(b1-3)[Fuc(a1-4)]GlcNAc
# Summary of the method: as §1
# [33] = target: Neu5Gc(a2-8)Neu5Ac(a2-3)Gal(b1-4)GlcNAc
# Summary of the method: as §1
binder,measurement,setting,value
RBMC1 (Vibrio cholerae) (protein) QQSQRVVTADNLMYLRSGFAIDAIGTTVNNLVGGPVQGTNGGVLRAPIALDQLQSVEVTSGLYNWGGYHIVAIKFTMKDGSSVLLGSTHYASNKKVETYTVPQGKRIKQINVWTGGWLVEGFQFVY,glycan array binding signal (z-score),[1],-0.188
same,glycan array binding signal (z-score),[2],-0.064
same,glycan array binding signal (z-score),[3],-0.216
same,glycan array binding signal (z-score),[4],-0.217
same,glycan array binding signal (z-score),[5],-0.355
same,glycan array binding signal (z-score),[6],-0.284
same,glycan array binding signal (z-score),[7],2.83
same,glycan array binding signal (z-score),[8],-0.295
same,glycan array binding signal (z-score),[9],2.5
same,glycan array binding signal (z-score),[10],-0.158
same,glycan array binding signal (z-score),[11],-0.358
same,glycan array binding signal (z-score),[12],-0.289
same,glycan array binding signal (z-score),[13],-0.267
same,glycan array binding signal (z-score),[14],-0.395
same,glycan array binding signal (z-score),[15],0.002
same,glycan array binding signal (z-score),[16],0.166
same,glycan array binding signal (z-score),[17],1.13
same,glycan array binding signal (z-score),[18],1.1
same,glycan array binding signal (z-score),[19],-0.226
same,glycan array binding signal (z-score),[20],3.39
same,glycan array binding signal (z-score),[21],0.281
same,glycan array binding signal (z-score),[22],-0.114
same,glycan array binding signal (z-score),[23],-0.194
same,glycan array binding signal (z-score),[24],-0.432
same,glycan array binding signal (z-score),[25],-0.461
same,glycan array binding signal (z-score),[26],10.4
same,glycan array binding signal (z-score),[27],4.94
same,glycan array binding signal (z-score),[28],11.9
same,glycan array binding signal (z-score),[29],3.13
same,glycan array binding signal (z-score),[30],-0.031
same,glycan array binding signal (z-score),[31],-0.35
same,glycan array binding signal (z-score),[32],-0.039
same,glycan array binding signal (z-score),[33],-0.406
